The record followed here is PubChem BioAssay AID1259343 (VanderVen Lab, College of Veterinary Medicine, Cornell …, 2017).

Values joined by “and” are separate entries in the source; they are usually repeats but may differ in a detail not shown here. Equal values may be shown once. Among all 6,200 compounds or so, about 2,900 (47%) were called active. Rule as the data show it: active = inhibition above about 50%; inactive = the rest. So high a share suggests a set chosen from earlier hits. This is one part of the list. Some compounds were tested as several samples or in several runs, with calls that do not always agree.

This assay can be described thus: Mycobacterium tuberculosis growth inhibition, primary screen (AID 1259343). The following applies: inhibition: at 10 µM, stronger effect = higher value; outcome: 10 uM.
For orientation: inhibition means the change of the read-out against control, counted positive when it falls. In the case of `C#CCOc1cccc(NC(=O)CSC2CCS(=O)(=O)C2)c1` (configuration not stated), the inhibition was 84.6% (active). The result for `Cc1cccc(OCC(O)Cn2cnc3ccc(Cl)cc3c2=O)c1` (configuration not stated) reads 86.5% (active). As to `Cc1cc(=O)[nH]c(-n2nc(C)cc2NC(=O)C2c3ccccc3Oc3ccccc32)n1`, the inhibition is 100% (active). As to `FC(F)(F)c1cc(-c2ccc(Cl)cc2)nc(-n2cccn2)n1`, the inhibition was 61.6% (active). With `O=C1CCC(C(=O)Nc2ccc(Oc3ccccc3)cc2)N1` (configuration not stated), the inhibition is 29.5% (inactive). With `O=c1c(Cl)cc(C(F)(F)F)cn1Cc1coc(-c2cccs2)n1`, the inhibition is 25.7% (inactive). As for `CCOC(=O)NC(n1ccnc1)C(F)(F)C(F)(F)C(F)(F)C(F)F` (configuration not stated), the inhibition was 15.8% (inactive). Turning to `Fc1c(F)c(F)c(Cn2nnc(-c3ccccc3)n2)c(F)c1F`, the inhibition was 26.7% (inactive). The result for `Nc1ncc(CN2CCCC(C(=O)Nc3ccc(-c4ccco4)cc3)C2)cn1` (configuration not stated) reads “inactive”; that for `CC(C)c1csc(CN2CCC(C(=O)Nc3cccc(-c4ccco4)c3)CC2)n1`, “inactive”. With `Clc1cccc(Cl)c1CSc1nnc(-c2ccc3c(c2)OCO3)o1`, the inhibition is 63.3% (active). The result for `O=c1c(Oc2ccc(Cl)cc2)coc2cc(O)ccc12` reads 33.2% (inactive); that for `Cn1c(CNC(=O)Cc2c(Cl)cccc2Cl)n[nH]c1=S`, 8.23% (inactive). For `Fc1ccc(CN2CCC(Cc3ccc(-c4ccccc4)cc3)CC2)cc1C(F)(F)F`, the inhibition was 59% (active).

In the case of `O=C(CN1CCCCCC1)Nc1ccc(C(F)(F)F)cc1`, the inhibition is 71.2% (active).

`CCc1sc(C(=O)OCC(=O)N(C)CC(=O)Nc2ccc(C)cc2)cc1C`: the inhibition is -39.5% (inactive).

In the case of `O=c1[nH]c2ccccc2n1CCCSc1nnc(COc2ccccc2Cl)o1`, the inhibition was 42.5% (inactive). Turning to `C(=Nc1ccc(C23CC4CC(CC(C4)C2)C3)cc1)c1ccncc1`, the inhibition is -6.32% (inactive). For the molecule `Cc1csc2nc(O)c(C(=O)NCc3ccc(F)cc3)c(=O)n12`, the inhibition was 74.4% (active). Take `CCOc1ccc(-n2ccnc(NCc3cccs3)c2=O)cc1`: the inhibition is 71.3% (active). The result for `Cc1nc(-n2nc(C3CC3)cc2NC(=O)c2ccccc2F)[nH]c(=O)c1C` reads -15.9% (inactive); that for `CCCCc1oc2ccccc2c1C(=O)c1cc(I)c(OCCN(CC)CC)c(I)c1`, 77% (active); that for `Cc1cnc(C(=O)NC(C)c2ccccc2OC(C)C)cn1` (configuration not stated), -5.8% (inactive).

On to `CCCCCOc1ccc(C(=O)N2CCC(O)(c3ccccc3)CC2)cc1OCCCCC`, for which the inhibition was 35.2% (inactive).

Regarding `O=C(C=Cc1ccc2c(c1)OCO2)c1ccc(Br)cc1`, the inhibition is -39.3% (inactive). With `Cc1noc(C)c1CN1CCN2C=C(C(=O)Nc3ccc(-n4cccc4)cc3)OC2=NC1=O`, the inhibition was 30.7% (inactive). The result for `Clc1ccc(CSc2nnc(-c3ccco3)o2)c(Cl)c1` reads -6.93% (inactive); that for `O=[N+]([O-])c1ccc(C=NNc2ccnc3cc(Cl)ccc23)o1`, 99.4% (active). The result for `O=C(C1CCCC1)N1CCc2c([nH]c3ccccc23)C1c1cc(F)ccc1F` (configuration not stated) reads 24.3% (inactive). The result for `CCOc1ccc(OCCOc2ccc([N+](=O)[O-])cc2)cc1` reads 26.5% (inactive); that for `CC(=NNc1nc2ccccc2[nH]1)c1ccc(C)o1`, 84.2% (active); that for `Clc1cccc(COc2ccc3c(C4CC4)noc3n2)c1`, 76.8% (active). For `Cc1cc(Nc2cccc(=O)[nH]2)n(-c2ccc(Cl)c(Cl)c2)n1`, the inhibition is 49.9% (inactive). As for `O=C(C=Cc1ccc(OC(F)F)cc1)c1ccc(O)cc1`, the inhibition was 81.8% (active).

Turning to `O=C(NCc1ccc(Cl)s1)c1cc(COc2cccc(C(F)(F)F)c2)on1`, the inhibition is 82.4% (active).

On to `Cc1cc(C(=O)Nc2ccc(OC(F)F)c(Cl)c2)on1`, for which the inhibition is 91.1% (active).

`c1ccc(OCCSc2nnc3sc4ccccc4n23)cc1`: the inhibition was 40.3% (inactive). Consider `CN=c1scc(-c2ccco2)n1N=Cc1cc(Br)c(O)c(OC)c1`, for which the inhibition is 82.5% (active).

As to `N#Cc1ccc(CON=Cc2ccccc2)cc1`, the inhibition is 70.7% (active). As to `C=CCn1c2ccc(Br)cc2c2nc3ccccc3nc21`, the inhibition is -22.9% (inactive).

For the molecule `O=S(=O)(NCc1ccc2c(c1)OCO2)c1ccc(F)c(C(F)(F)F)c1`, the inhibition was 26.9% (inactive). The result for `CCCCNC(=S)N1CC2(C)CC1CC(C)(C)C2` (configuration not stated) reads 90.3% (active); that for `O=C(NC1=NCCS1)c1sc2cc(F)ccc2c1Cl`, 5.48% (inactive); that for `CCC1c2ccsc2CCN1CC(=O)Nc1ccccc1C#N` (configuration not stated), 39.9% (inactive). Consider `CN(Cc1cccc(-n2cccn2)c1)Cc1nc(Cc2ccccc2Cl)no1`, for which the inhibition result is “inactive”. With `c1ccc(Cc2nnc3sc(-c4ccco4)nn23)cc1`, the inhibition is 21.3% (inactive). The result for `CCc1cc(=O)[nH]c(-n2nc(C)cc2NC(=O)Cc2ccc(OC)cc2)n1` reads 101% (active); that for `Cc1sc2ncnc(SCC(=O)c3ccc(Cl)s3)c2c1C`, 13.9% (inactive); that for `CN(Cc1ccc2nsnc2c1)Cc1nc(Cc2ccccc2Cl)no1`, 31.6% (inactive). In the case of `O=S(=O)(Nc1ccccc1Br)c1ccccc1Br`, the inhibition was 91.4% (active). As for `COc1ccc(NC(=O)c2ccc(-c3ccc(C(C)=O)cc3)o2)cn1`, the inhibition is -28.8% (inactive). As for `Cc1cc(NC(=O)CN2CCOC(C)C2)ccc1Br` (configuration not stated), the inhibition was 16.5% (inactive). Regarding `O=C(NCCc1cccs1)C(=O)NCc1cccc(F)c1`, the inhibition was 45.4% (inactive).

`COC(=O)CCc1c(C)nc2c(c(-c3ccco3)nn2C2CCS(=O)(=O)C2)c1C` (configuration not stated): the inhibition is 24.9% (inactive). On to `COC(=O)C1C(c2ccccc2)C2(c3ccccc3)C(C)(C)C12C(=O)OC` (configuration not stated), for which the inhibition is 10.3% (inactive). In the case of `CCOC(C)c1nc(CSc2ncnc3c2cnn3C)cs1` (configuration not stated), the inhibition is 40% (inactive). Take `O=S(=O)(Nc1ccc(Br)cc1)c1ccc(F)cc1`: the inhibition is 36.6% (inactive).

As to `O=S1(=O)CCC(=NNc2ccc(Cl)cc2)c2cc(F)ccc21`, the inhibition is 45% (inactive). For `NC(Cc1ccccc1)c1csc(Nc2cc(Oc3ccccc3)ncn2)n1` (configuration not stated), the inhibition result is “inactive”. As for `O=C(CNc1ccc(Cl)cc1F)N1CCN(c2ccccc2)CC1`, the inhibition was 16.7% (inactive). `O=C(O)c1ccc(F)c(COc2ccc(F)cc2)c1`: the inhibition is 18.4% (inactive). In the case of `N#Cc1ccc(NC(=O)NC2CC2c2c(F)cccc2F)cc1` (configuration not stated), the inhibition is 51.6% (active). `N#CC(C#N)=NNc1ccc(F)cc1`: the inhibition is 91.2% (active). For `CCc1ccc(-c2nc(C)c(C(=O)Nc3ccc(OC)nc3)s2)cc1`, the inhibition was 42.7% (inactive). As to `COc1cccc(-c2cc(N)c(=O)n(Cc3ccc(C(F)(F)F)cc3)n2)c1`, the inhibition was 22.8% (inactive). Take `Cc1cc(=O)n2[nH]cc(-c3ccc(Cl)cc3)c2n1`: the inhibition is -30.9% (inactive). The result for `CC(NCc1cc(=O)n2cc(Br)ccc2n1)c1cc(F)c(Cl)cc1Cl` (configuration not stated) reads 27.6% (inactive); that for `O=C(CN(C1CCCCC1)C1CC1)Nc1ccc(Cl)cn1`, 37.5% (inactive). Regarding `COC(=O)c1ccc(C=CC(=O)c2ccc(OC)cc2)cc1`, the inhibition is 47.6% (inactive). As for `O=C(Nc1ccc(Oc2ccccc2F)cc1)C1CCN(CCCn2cccn2)CC1`, the inhibition was 86.6% (active). As for `O=C(Nc1ncc(Cc2ccccc2Cl)s1)c1cnccn1`, the inhibition is 92.8% (active).

As to `c1cncc(-c2nc(N3CCCC4CCCCC43)c3ccccc3n2)c1` (configuration not stated), the inhibition was -13.1% (inactive).

Turning to `O=c1[nH]nc2nc(N3CCCCC3)nc(N3CCCCC3)n12`, the inhibition is 18.9% (inactive). Take `CNc1ncc(CN(C)c2nccc(CCC(F)(F)F)n2)cn1`: the inhibition was 55.3% (active). Consider `CC1(CCc2ccccc2)CCN(c2cn[nH]c(=O)c2Cl)C1` (configuration not stated), for which the inhibition was 71.2% (active). The result for `CC(=O)c1ccc(OCCOc2ccc(C#N)cc2)cc1` reads 101% (active). With `COc1ccc(OCCSC2=Nc3ccccc3C3CC=NN23)cc1` (configuration not stated), the inhibition is 45.9% (inactive). The result for `CC(=O)c1cccc(CN2CCC(C(=O)Nc3cccc(-c4cccc(F)c4)c3)CC2)c1` reads 69% (active); that for `CCc1ccc(C2C=C(c3ccc(F)cc3)Nc3nnnn32)cc1` (configuration not stated), 80.2% (active); that for `Cn1cc(C(=O)Nc2cccc(C(F)(F)F)c2)c2[nH]c(=O)n(-c3ccc(F)cc3)c(=O)c21`, 24.6% (inactive). In the case of `CC(C)(C)C(=O)NCCc1cn(-c2ccccc2)c2ccccc12`, the inhibition is 42.6% (inactive).

`Cc1cc(=O)[nH]c(-n2nc(-c3cccs3)cc2NC(=O)c2ccc(Br)o2)n1`: the inhibition was 97.5% (active). As for `Oc1cc(CCC2CCCCN2)cc(-c2ccncc2)c1` (configuration not stated), the inhibition is 45.4% (inactive). The result for `CCCc1cc(=O)n2[nH]c(C)c(-c3ccccc3)c2n1` reads 78.8% (active) and -6.08% (inactive). The result for `CCOc1ccccc1CNC(=O)c1ccc(-c2cc(-c3ccc(Cl)cc3Cl)[nH]n2)cc1` reads 31.1% (inactive); that for `CC(C)(C)c1ccc(CC2CCN(C(=O)CCCl)CC2)cc1`, 82% (active).

As to `Fc1ccc(Cn2nnc3c(SCc4cccc(F)c4)ncnc32)cc1`, the inhibition was 73.3% (active).

Take `Cc1ccc(-c2cc(C(=O)O)n3nc(C(C)(C)C)cc3n2)cc1`: the inhibition is 103% (active). For `COc1ccc(Cc2n[nH]c(=S)o2)cc1`, the inhibition is 101% (active).

With `Cc1oc(-c2ccc(C(F)(F)F)cc2)nc1CN(C)CC1COc2ccccc2O1` (configuration not stated), the inhibition was 53.7% (active).

Regarding `CC12CCC(O)CC1=CCC1C2CCC2(C)C(O)C(=Cc3ccc([N+](=O)[O-])cc3)CC12` (configuration not stated), the inhibition was -53.2% (inactive). For `CCOc1coc(C(=O)NCCc2ccc(Cl)cc2)cc1=O`, the inhibition was 49.6% (inactive). On to `O=C(OC1CCCC1)c1ccc(NC(=O)C2COCCO2)cc1` (configuration not stated), for which the inhibition is 84.8% (active).

Turning to `O=C(Nc1ccccc1Cl)c1csc2c1CCCC2`, the inhibition was 50% (inactive). In the case of `Cc1cc(NC(C)C(=O)N(C)Cc2ccccc2)ccc1Br` (configuration not stated), the inhibition was 50.4% (active). The result for `CC(C)N1CCc2c(sc(NC(=O)C3CC3)c2-c2nc3ccccc3s2)C1` reads 0.31% (inactive); that for `Oc1ccc(C=NNC(=S)NCC2CCCO2)c(O)c1` (configuration not stated), 101% (active). `Cc1ccccc1OCC(=O)N1CCOC(COc2cccc(C(F)(F)F)c2)C1` (configuration not stated): the inhibition is 6.21% (inactive).

As for `CC(C)(CC(=O)O)CC(=O)N1CCC2(CC1)OCc1cc(-c3ccc(C(F)(F)F)cc3)ccc1O2`, the inhibition was 58% (active). In the case of `O=S(=O)(Nc1cccc(Br)c1)c1ccc(Cl)s1`, the inhibition is 84.1% (active).

Turning to `CCc1ccc(S(=O)(=O)NCCOc2ccc(-c3ccc(F)cc3)nn2)s1`, the inhibition is 92.4% (active).

`O=C(Nc1ccc(-c2cccc(F)c2)cc1)C1CCCN(C(=O)C2CCOCC2)C1` (configuration not stated): the inhibition was 76.7% (active).
